Legend:
Test in all cases: log2 ratio of Biotin-Ahx-Ub-VS probe labelling (fragment/DMSO); higher = less target engagement (more negative = stronger competition), active = hit call of the paper (q ≤ 0.05, log2 ratio ≤ -1)
Details in all cases: compound concentration: 200 uM; treatment time: 3 h
USP42 = molecular target: T1, USP42 (UniProt Q9H9J4)
T1 sequence (whole entry): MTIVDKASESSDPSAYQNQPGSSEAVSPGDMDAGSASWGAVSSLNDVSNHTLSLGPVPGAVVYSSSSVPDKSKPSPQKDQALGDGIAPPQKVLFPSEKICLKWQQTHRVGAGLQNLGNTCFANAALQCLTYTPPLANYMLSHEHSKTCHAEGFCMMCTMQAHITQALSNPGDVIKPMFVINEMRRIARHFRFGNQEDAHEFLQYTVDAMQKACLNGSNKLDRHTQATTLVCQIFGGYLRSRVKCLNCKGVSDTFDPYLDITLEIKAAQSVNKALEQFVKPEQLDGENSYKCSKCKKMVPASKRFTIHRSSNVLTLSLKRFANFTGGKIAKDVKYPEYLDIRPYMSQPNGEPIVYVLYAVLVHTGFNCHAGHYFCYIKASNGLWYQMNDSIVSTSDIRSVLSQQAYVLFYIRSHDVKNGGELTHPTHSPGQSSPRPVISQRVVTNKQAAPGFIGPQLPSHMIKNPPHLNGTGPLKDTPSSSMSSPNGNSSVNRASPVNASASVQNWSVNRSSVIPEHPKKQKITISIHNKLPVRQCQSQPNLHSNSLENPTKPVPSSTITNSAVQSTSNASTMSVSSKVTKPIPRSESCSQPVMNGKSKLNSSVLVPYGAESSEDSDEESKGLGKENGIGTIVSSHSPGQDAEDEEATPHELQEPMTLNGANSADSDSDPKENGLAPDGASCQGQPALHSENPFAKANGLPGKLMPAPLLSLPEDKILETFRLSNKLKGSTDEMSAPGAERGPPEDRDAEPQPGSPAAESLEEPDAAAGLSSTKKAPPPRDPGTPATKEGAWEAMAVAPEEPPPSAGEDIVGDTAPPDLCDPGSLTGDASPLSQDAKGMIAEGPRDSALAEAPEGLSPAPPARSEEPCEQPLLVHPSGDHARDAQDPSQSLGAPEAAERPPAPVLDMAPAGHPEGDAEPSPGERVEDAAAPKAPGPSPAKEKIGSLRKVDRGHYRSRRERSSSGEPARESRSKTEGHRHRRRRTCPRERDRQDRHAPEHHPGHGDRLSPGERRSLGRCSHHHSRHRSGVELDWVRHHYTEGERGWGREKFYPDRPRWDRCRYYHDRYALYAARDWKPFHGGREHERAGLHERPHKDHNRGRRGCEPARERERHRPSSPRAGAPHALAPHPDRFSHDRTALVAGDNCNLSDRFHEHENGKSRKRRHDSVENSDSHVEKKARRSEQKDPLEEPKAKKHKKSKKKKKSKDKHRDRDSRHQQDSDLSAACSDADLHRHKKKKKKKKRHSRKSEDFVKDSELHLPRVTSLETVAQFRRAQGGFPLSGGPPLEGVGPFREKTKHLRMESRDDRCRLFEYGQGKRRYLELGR
Outline: (§1)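 Labelled DUBs from HEK293T lysate were NeutrAvidin-enriched, digested with LysC and trypsin, and run by diaPASEF LC-MS/MS. Before that, each 495 µg sample in Tris/CHAPS/IGEPAL buffer with protease inhibitors was treated in triplicate with fragment at 200 µM or vehicle for 3 h, then with Biotin-Ahx-Ub-VS at 0.5 µM final for 1 h. Values are average log2 ratios of fragment over vehicle by unpaired t-test, based on global-median-normalised Spectronaut label-free quantities from proteins with ≥2 unique peptides.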

USP46 = USP46 (UniProt P62068)
Outline: as §1

USP47 = molecular target: T2, USP47 (UniProt Q96K76)
T2 sequence (whole entry): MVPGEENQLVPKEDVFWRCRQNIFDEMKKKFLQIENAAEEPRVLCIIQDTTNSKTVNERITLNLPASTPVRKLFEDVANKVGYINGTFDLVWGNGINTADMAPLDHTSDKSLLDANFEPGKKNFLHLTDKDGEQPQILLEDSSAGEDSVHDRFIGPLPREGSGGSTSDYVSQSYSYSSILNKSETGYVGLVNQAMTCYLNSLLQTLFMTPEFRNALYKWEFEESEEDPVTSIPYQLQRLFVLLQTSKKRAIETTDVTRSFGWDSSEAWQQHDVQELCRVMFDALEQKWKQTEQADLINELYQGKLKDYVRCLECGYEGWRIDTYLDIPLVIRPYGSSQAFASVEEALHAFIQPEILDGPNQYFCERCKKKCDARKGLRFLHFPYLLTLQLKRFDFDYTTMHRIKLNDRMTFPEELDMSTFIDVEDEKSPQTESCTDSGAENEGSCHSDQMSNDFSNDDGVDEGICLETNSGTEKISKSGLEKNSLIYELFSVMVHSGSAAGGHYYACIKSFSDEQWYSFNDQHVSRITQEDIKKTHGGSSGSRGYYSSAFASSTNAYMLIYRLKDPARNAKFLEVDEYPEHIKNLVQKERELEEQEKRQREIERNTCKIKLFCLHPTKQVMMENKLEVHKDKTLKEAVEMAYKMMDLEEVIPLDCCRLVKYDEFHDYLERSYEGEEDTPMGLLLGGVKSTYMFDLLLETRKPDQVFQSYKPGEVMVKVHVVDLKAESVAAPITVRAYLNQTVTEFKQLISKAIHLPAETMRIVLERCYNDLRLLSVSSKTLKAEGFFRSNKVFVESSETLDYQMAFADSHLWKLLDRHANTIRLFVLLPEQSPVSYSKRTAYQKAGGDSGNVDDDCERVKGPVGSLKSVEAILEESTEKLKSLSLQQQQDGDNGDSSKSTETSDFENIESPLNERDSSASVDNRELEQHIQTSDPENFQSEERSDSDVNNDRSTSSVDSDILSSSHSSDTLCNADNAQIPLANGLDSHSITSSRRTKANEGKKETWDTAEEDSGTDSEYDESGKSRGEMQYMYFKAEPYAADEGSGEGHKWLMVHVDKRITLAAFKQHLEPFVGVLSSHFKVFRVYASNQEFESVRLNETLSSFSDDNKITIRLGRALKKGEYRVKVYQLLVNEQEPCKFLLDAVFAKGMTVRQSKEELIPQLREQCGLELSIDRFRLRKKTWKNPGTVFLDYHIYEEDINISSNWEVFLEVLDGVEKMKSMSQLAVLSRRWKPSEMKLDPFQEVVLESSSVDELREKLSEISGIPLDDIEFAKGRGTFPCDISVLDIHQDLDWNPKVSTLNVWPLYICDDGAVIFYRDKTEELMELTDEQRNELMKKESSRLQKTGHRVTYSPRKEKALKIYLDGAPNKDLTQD
Outline: as §1

USP48 = molecular target: T3, USP48 (UniProt Q86UV5)
T3 sequence (whole entry): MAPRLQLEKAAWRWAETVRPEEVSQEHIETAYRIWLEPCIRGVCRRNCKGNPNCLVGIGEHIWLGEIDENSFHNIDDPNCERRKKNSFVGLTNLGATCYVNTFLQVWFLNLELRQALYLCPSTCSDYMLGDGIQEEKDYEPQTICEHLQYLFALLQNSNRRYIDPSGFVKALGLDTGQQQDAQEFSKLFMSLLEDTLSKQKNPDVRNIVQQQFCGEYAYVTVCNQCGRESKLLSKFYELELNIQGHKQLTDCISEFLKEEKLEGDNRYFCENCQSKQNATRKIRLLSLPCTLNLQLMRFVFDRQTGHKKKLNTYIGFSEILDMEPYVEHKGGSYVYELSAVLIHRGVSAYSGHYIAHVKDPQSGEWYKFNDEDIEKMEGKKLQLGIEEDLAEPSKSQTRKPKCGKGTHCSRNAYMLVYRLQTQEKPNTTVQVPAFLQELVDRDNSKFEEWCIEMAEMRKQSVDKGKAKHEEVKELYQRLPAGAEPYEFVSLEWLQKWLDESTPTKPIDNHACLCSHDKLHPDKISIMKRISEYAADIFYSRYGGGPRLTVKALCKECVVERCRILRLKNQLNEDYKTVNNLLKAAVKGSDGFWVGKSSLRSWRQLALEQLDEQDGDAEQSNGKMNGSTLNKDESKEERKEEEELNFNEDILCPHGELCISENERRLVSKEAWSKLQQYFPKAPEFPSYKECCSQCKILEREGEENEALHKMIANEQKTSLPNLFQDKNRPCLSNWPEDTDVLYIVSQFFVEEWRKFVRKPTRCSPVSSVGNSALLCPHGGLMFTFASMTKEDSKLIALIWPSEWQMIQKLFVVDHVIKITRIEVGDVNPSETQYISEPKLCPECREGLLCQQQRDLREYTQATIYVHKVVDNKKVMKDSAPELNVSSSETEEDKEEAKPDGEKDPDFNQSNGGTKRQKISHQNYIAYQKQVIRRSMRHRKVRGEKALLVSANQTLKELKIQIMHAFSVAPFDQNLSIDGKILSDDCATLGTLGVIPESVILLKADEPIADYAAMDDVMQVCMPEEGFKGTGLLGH
Outline: as §1

USP5 = molecular target: T4, USP5 (UniProt P45974)
T4 sequence (whole entry): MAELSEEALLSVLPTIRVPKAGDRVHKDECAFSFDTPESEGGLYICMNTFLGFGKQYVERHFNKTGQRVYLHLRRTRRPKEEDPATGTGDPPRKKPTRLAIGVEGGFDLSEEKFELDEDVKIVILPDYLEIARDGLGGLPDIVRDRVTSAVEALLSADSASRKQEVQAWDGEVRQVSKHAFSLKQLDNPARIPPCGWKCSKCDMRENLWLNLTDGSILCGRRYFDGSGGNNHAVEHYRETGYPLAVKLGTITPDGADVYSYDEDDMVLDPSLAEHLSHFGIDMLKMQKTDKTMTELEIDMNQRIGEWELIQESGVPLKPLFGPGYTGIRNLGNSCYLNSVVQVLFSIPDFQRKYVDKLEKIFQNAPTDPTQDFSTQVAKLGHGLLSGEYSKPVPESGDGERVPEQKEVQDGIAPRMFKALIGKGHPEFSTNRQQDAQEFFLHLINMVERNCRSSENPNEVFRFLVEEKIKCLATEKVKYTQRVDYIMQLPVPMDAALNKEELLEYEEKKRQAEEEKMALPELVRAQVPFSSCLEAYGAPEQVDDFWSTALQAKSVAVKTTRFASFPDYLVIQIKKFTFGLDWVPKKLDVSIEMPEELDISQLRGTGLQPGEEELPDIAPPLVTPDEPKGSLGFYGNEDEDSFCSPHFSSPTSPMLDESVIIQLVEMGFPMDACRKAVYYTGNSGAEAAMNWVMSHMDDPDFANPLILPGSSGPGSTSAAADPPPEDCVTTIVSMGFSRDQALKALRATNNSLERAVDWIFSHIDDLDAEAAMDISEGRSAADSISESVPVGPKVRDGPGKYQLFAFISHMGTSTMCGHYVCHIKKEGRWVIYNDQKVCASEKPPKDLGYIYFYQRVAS
Outline: as §1

USP54 = USP54 (UniProt Q70EL1)
Outline: as §1

USP7 = USP7 (UniProt Q93009)
Outline: as §1

USP8 = molecular target: T5, USP8 (UniProt P40818)
T5 sequence (whole entry): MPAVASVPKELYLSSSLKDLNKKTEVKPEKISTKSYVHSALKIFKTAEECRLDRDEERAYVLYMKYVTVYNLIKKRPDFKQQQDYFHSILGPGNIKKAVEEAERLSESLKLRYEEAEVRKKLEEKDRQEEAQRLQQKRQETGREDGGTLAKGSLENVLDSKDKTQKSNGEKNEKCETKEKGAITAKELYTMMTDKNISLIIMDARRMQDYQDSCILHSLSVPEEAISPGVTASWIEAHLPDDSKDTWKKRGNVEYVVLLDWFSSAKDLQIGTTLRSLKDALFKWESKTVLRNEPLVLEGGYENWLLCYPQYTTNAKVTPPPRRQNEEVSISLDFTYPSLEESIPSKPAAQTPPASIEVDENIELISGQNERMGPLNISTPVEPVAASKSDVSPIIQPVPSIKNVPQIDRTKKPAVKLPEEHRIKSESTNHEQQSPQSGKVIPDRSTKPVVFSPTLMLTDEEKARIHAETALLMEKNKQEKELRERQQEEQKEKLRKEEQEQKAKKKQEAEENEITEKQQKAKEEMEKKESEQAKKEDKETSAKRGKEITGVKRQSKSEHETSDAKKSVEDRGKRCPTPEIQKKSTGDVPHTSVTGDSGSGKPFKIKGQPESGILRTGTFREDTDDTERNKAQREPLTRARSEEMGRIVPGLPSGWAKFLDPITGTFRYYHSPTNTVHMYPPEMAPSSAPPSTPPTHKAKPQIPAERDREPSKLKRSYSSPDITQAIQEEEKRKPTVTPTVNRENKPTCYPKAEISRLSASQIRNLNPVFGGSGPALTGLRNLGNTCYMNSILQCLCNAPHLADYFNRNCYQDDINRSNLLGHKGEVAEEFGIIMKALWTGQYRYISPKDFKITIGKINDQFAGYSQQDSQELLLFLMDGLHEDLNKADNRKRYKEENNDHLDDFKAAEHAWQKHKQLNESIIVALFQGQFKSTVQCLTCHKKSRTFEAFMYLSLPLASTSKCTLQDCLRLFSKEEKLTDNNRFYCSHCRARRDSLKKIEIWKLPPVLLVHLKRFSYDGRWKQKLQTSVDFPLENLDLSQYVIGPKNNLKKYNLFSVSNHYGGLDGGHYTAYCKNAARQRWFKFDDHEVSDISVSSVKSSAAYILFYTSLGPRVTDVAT
Outline: as §1

USP9X = USP9X (UniProt Q93008)
Outline: as §1

UniProt O00487 = molecular target: UniProt O00487
Outline: as §1

Measured: log2 ratio of Biotin-Ahx-Ub-VS probe labelling

USP46, sequence (P62068 whole entry): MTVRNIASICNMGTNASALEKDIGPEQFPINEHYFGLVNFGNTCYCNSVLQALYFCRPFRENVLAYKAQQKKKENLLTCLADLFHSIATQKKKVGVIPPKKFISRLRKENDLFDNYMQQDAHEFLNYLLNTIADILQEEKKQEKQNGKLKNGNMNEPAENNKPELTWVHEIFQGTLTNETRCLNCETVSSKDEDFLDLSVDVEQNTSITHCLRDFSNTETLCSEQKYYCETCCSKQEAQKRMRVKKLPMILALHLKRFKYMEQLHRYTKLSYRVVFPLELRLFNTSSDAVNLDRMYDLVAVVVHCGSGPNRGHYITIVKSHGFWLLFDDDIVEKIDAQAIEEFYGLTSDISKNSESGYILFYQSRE
UniProt O00487, sequence (O00487 whole entry): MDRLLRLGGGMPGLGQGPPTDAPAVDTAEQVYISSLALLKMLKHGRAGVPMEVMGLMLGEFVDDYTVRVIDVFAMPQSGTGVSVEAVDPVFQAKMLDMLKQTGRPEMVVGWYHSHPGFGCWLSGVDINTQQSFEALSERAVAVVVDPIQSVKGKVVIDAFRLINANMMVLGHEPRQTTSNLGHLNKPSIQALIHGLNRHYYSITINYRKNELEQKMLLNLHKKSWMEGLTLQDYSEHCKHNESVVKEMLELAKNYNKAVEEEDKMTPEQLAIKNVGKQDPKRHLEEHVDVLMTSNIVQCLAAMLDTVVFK
USP9X, sequence (Q93008 whole entry): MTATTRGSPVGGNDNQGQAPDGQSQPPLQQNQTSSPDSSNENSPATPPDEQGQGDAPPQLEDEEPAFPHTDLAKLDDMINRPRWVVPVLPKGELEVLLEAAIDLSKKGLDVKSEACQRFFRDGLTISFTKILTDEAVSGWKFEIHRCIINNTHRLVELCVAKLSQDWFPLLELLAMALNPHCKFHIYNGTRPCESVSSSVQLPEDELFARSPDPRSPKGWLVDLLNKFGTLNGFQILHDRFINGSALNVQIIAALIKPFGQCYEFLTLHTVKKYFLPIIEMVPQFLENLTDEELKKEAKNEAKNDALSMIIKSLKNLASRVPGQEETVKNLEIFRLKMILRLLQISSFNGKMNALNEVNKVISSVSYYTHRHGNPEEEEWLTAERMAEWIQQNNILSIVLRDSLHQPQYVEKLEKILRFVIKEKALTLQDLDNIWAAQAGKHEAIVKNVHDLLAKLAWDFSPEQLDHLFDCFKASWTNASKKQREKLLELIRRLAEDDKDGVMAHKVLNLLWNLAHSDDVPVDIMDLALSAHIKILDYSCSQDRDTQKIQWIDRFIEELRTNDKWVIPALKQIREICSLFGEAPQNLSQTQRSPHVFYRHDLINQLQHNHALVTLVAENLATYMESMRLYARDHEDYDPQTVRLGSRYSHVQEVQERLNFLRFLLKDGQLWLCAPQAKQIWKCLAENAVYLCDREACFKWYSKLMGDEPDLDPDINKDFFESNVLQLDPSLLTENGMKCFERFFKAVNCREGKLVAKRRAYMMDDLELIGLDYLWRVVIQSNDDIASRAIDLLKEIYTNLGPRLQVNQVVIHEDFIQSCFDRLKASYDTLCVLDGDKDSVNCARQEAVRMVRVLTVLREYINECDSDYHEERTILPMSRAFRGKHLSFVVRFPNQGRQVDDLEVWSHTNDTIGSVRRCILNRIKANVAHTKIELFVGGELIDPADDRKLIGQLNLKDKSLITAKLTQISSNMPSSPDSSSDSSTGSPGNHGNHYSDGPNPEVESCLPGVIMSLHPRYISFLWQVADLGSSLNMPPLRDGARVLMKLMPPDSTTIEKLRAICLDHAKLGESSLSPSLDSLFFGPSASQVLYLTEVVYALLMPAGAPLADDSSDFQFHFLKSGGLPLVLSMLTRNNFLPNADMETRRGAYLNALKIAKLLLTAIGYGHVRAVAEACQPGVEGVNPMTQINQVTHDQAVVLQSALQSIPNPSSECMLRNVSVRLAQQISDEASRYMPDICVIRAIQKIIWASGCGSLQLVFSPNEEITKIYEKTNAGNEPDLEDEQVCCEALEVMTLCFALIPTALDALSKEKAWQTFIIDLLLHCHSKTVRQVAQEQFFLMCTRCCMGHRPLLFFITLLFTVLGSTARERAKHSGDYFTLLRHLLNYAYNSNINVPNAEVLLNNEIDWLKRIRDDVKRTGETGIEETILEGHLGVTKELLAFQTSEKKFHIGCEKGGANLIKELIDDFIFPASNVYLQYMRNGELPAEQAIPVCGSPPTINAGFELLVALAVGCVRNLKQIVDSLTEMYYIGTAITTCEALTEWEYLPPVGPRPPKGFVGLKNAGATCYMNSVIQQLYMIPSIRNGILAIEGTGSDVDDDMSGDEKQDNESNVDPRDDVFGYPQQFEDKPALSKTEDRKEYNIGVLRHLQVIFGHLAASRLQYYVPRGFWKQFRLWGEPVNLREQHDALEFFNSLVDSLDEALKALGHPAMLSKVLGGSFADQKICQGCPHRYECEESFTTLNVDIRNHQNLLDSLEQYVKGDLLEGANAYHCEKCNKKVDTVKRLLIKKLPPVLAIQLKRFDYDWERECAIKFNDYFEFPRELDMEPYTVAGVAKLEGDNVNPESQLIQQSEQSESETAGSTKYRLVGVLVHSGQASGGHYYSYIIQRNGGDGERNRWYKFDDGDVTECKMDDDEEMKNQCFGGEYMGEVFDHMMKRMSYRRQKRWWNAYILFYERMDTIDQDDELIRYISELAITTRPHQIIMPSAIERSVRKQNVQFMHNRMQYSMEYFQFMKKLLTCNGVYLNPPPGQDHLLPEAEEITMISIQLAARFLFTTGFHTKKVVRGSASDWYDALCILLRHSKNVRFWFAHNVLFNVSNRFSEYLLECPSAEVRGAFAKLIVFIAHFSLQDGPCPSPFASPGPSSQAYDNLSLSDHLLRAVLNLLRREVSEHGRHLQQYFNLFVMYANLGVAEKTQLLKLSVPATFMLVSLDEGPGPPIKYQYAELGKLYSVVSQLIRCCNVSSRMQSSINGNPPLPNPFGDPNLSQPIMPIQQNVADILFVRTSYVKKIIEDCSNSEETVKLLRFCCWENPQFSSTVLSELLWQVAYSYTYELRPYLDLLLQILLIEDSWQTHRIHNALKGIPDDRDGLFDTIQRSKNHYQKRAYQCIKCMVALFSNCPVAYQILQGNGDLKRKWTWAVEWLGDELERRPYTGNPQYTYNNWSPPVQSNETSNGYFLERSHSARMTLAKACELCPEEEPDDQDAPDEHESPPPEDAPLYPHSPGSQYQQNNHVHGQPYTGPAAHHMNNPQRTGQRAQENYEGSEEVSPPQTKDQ
USP7, sequence (Q93009 whole entry, looked up): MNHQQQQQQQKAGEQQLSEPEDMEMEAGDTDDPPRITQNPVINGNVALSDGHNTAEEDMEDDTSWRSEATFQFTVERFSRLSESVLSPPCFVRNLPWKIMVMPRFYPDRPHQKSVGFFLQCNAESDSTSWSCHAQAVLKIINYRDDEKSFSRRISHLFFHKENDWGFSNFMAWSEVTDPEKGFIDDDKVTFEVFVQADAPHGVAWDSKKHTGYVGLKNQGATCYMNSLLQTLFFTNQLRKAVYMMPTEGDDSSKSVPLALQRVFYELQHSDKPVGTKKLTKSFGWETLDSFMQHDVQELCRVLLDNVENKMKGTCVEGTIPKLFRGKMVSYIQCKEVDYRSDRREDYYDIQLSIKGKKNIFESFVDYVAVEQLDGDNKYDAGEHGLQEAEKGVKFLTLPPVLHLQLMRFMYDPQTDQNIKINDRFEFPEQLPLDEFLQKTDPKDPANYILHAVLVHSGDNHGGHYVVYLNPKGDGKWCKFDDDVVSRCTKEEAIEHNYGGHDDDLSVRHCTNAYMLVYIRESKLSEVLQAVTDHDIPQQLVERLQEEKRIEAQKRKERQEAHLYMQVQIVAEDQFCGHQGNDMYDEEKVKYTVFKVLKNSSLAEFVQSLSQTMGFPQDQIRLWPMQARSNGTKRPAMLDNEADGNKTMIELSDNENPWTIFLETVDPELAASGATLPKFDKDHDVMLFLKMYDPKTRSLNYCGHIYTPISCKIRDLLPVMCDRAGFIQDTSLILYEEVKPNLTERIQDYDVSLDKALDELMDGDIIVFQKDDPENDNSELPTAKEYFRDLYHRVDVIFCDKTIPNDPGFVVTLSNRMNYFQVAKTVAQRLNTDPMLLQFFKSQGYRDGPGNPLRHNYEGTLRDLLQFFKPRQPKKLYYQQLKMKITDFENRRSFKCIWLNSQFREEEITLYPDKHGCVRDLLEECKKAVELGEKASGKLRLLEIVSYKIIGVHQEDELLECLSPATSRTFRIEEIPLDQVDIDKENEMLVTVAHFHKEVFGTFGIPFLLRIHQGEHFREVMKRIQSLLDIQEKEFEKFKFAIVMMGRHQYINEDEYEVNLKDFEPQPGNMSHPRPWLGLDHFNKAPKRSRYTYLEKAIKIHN

CC(O)CC1CCN(C(=O)CCl)CC1 (stereo not given)
inactive: USP42 0.406 | USP46 -0.263 | USP47 -0.689 | USP48 0.00631 | USP5 -0.447 | USP54 -0.0986 | USP7 -0.335 | USP8 -0.0562 | USP9X -0.195 | UniProt O00487 -0.189

From the supplement of paper PMC11732987, “Enantioselective OTUD7B fragment discovery through chemoproteomics screening and high-throughput optimisation” (Communications Chemistry, 2025)
